{"source": "PubChem BioAssay (NCATS)", "assay_in_all_cases": "Cytotoxic Profiling of Annotated Libraries Using Quantitative High-Throughput Screening (AID 1296008); note: nearly all actives have a fitted effect of over 60% in size; note: potency is the fitted concentration of half-maximal effect; for max response: % is set by controls: 0 for no effect and ±100 for the full control effect", "settings_in_all_cases": "Five cell lines viability, CellTiter-Glo ATP luminescence, 48-72 h; max response: hits give low values", "key": {"CRL-7250": {"tested_on": "CRL-7250", "summary_of_the_method": "(§1)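 Compounds were pin-transferred onto cells and incubated 48 or 72 hr at 37 degree Celsius, 95% humidity. CellTiter-Glo was added, plates sat 10 min at room temperature, then ATP-coupled luminescence was imaged as the viability read-out.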"}, "HEK293": {"tested_on": "HEK293", "summary_of_the_method": "as §1"}, "KB-3-1": {"tested_on": "KB-3-1", "summary_of_the_method": "as §1"}, "HaCat": {"tested_on": "HaCat", "summary_of_the_method": "as §1"}}, "note": "Results filed as inconclusive are left out. Unmarked numbers belong to inactive results. Activity calls are given as the source filed them. Calls come from the whole dose curve; as a rule, active = well fitted inhibition curve with a large enough effect; inconclusive = small, poorly fitted or top-dose-only effect; inactive = flat fitted curve, though single readings scatter. Where a SMILES comes first, the peptide text is derived from it. [ ]: non-standard residue; d: D form. ξ: configuration not given here. ξPhe(βξ-Me) = CC(c1ccccc1)C(N)C(=O)O; GABA = NCCCC(=O)O", "data": [{"smiles": "Cc1ccc([N+](=O)[O-])cc1S(=O)(=O)N(C)/N=C/c1cnc2ccc(Br)cn12", "values": [{"measurement": "Potency", "setting": "CRL-7250", "result": "0.082 µM (active)"}, {"measurement": "Potency", "setting": "HEK293", "result": "0.103 µM (active)"}, {"measurement": "Potency", "setting": "KB-3-1", "result": "0.146 µM (active)"}]}, {"smiles": "CC(C)/C=C1\\NC(=O)C(C(C)C)n2c1nc1c(c2=O)C=CC=CO1", "note": "(stereo not given)", "values": [{"measurement": "max response", "setting": "CRL-7250", "result": -11.8, "unit": "%"}, {"measurement": "max response", "setting": "HEK293", "result": 2.88, "unit": "%"}, {"measurement": "max response", "setting": "KB-3-1", "result": 4.42, "unit": "%"}]}, {"smiles": "CC(=O)OC1C[C@@]2(C)[C@@H](CC[C@@H](C)[C@]23Cc2c(O)cc4c(c2O3)CNC4=O)C(C)(C)[C@@H]1O", "note": "(stereo not given in full)", "values": [{"measurement": "max response", "setting": "CRL-7250", "result": 2.93, "unit": "%"}, {"measurement": "max response", "setting": "HaCat", "result": 4.03, "unit": "%"}, {"measurement": "outcome", "setting": "KB-3-1", "result": "inactive"}]}, {"smiles": "CC(=O)OC1CC2(C)C3=CCC4(C)C5C(O)C(O)C(C(C)C)C5(C)CCC4(C)C3CCC2C(C)(C)C1OC1OC(CO)C(O)C(O)C1O", "note": "(stereo not given)", "values": [{"measurement": "max response", "setting": "CRL-7250", "result": -9.78, "unit": "%"}, {"measurement": "max response", "setting": "HaCat", "result": -3, "unit": "%"}, {"measurement": "max response", "setting": "KB-3-1", "result": 2.57, "unit": "%"}]}, {"smiles": "CC1CCC2(OC1)OC1CC3C4CC=C5CC(O)CC(O[C@@H]6OC[C@@H](O)[C@H](O)[C@H]6O)C5(C)C4CCC3(C)C1(O)C2C", "note": "(stereo not given in full)", "values": [{"measurement": "outcome", "setting": "CRL-7250", "result": "inactive"}, {"measurement": "max response", "setting": "HaCat", "result": 3.49, "unit": "%"}, {"measurement": "max response", "setting": "KB-3-1", "result": 5.9, "unit": "%"}]}, {"smiles": "CCOC(=O)C(CCc1ccccc1)NC1CSC(c2cccs2)CN(CC(=O)O)C1=O", "note": "(stereo not given)", "values": [{"measurement": "max response", "setting": "CRL-7250", "result": 2.02, "unit": "%"}, {"measurement": "max response", "setting": "HaCat", "result": 1.02, "unit": "%"}, {"measurement": "outcome", "setting": "KB-3-1", "result": "inactive"}]}, {"smiles": "COC(=O)C12CCC(C)C(C)C1C1=CCC3C4(C)CCC(OC(C)=O)C(C)(C)C4CCC3(C)C1(C)CC2", "note": "(stereo not given)", "values": [{"measurement": "max response", "setting": "CRL-7250", "result": -3.42, "unit": "%"}, {"measurement": "max response", "setting": "HEK293", "result": 0.571, "unit": "%"}, {"measurement": "max response", "setting": "KB-3-1", "result": 5.8, "unit": "%"}]}, {"smiles": "C[C@@H]([C@@H](O)c1ccc(O)cc1)N1CCC(O)(c2ccccc2)CC1", "values": [{"measurement": "max response", "setting": "CRL-7250", "result": 0.694, "unit": "%"}, {"measurement": "max response", "setting": "HaCat", "result": -0.788, "unit": "%"}, {"measurement": "max response", "setting": "KB-3-1", "result": -1.25, "unit": "%"}]}, {"smiles": "C[C@@H]1CN(Cc2ccccc2)C[C@H]1c1nc2c(cnn2C2CCOCC2)c(=O)[nH]1", "values": [{"measurement": "max response", "setting": "CRL-7250", "result": -0.22, "unit": "%"}, {"measurement": "max response", "setting": "HEK293", "result": 2.89, "unit": "%"}, {"measurement": "max response", "setting": "KB-3-1", "result": 2.05, "unit": "%"}]}, {"smiles": "CC1NC(=O)CCCNC(=O)C(Cc2c[nH]c3ccccc23)NC(=O)C(C)NC(=O)C(C(C)C)NC(=O)C(C(C)c2ccccc2)NC(=O)C(C(C)C)NC1=O", "note": "(stereo not drawn) (cyclo([GABA]AV[ξPhe(βξ-Me)]VAW); configuration not given here)", "values": [{"measurement": "max response", "setting": "CRL-7250", "result": -8.98, "unit": "%"}, {"measurement": "max response", "setting": "HaCat", "result": -0.27, "unit": "%"}, {"measurement": "max response", "setting": "KB-3-1", "result": -4.62, "unit": "%"}]}, {"smiles": "COc1cc2c(NC3CCN(CC4CCCCC4)CC3)nc(N3CCCN(C(C)C)CC3)nc2cc1OCCCN1CCCCC1", "values": [{"measurement": "Potency", "setting": "CRL-7250", "result": "4.61 µM (active)"}, {"measurement": "Potency", "setting": "HEK293", "result": "3.26 µM (active)"}, {"measurement": "Potency", "setting": "KB-3-1", "result": "3.66 µM (active)"}]}, {"smiles": "C[C@H](NC(=O)CCc1nc2ccccc2c(=O)[nH]1)c1ccccc1", "values": [{"measurement": "max response", "setting": "CRL-7250", "result": -24, "unit": "%"}, {"measurement": "max response", "setting": "HEK293", "result": -7.11, "unit": "%"}, {"measurement": "max response", "setting": "KB-3-1", "result": -7.76, "unit": "%"}]}, {"smiles": "COc1cc(N)c(Cl)cc1C(=O)NC[C@@H]1CCN2CCC[C@@H]12", "values": [{"measurement": "max response", "setting": "CRL-7250", "result": -16.7, "unit": "%"}, {"measurement": "max response", "setting": "HEK293", "result": -3.94, "unit": "%"}, {"measurement": "max response", "setting": "KB-3-1", "result": -4.24, "unit": "%"}]}, {"smiles": "COc1ccc(C(=O)n2c(C)c(Cc3cccc(O[C@@H](C)C(=O)O)c3)c3cc(OC(F)(F)F)ccc32)cc1", "values": [{"measurement": "max response", "setting": "CRL-7250", "result": -19.1, "unit": "%"}, {"measurement": "max response", "setting": "HaCat", "result": -6.22, "unit": "%"}, {"measurement": "max response", "setting": "KB-3-1", "result": 0.537, "unit": "%"}]}, {"smiles": "O=C(O)c1ccc(CN2CCC(CN[C@@H]3C[C@H]3c3ccccc3)CC2)cc1", "values": [{"measurement": "max response", "setting": "CRL-7250", "result": -10.5, "unit": "%"}, {"measurement": "max response", "setting": "HEK293", "result": -15.7, "unit": "%"}, {"measurement": "max response", "setting": "KB-3-1", "result": 6.54, "unit": "%"}]}]}
